Bioassay records (PubChem)
An excerpt weighted towards active compounds, which were near 3.9% of everything screened.
TROY NFkB inh – inhibitors of TROY-driven NF-kB signaling, primary screen, Q293 LMP1-TROYcd cells, NF-kB luciferase, uHTS; AID 1347056, 2019; Q293 LMP1-TROYcd NF-kB luciferase reporter, 4 h; inhibition, % at 10 µM; actives 0.98% (n = 360,000);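 active = compounds whose plate-normalised and pattern-corrected inhibition of the luciferase reporter signal at the single screening dose is 50% or more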
KKLEB cytotox – cytotoxicity in KKLEB CF airway cells, primary screen, cytotoxicity control for CF NF-kB inhibitor project, cell-based, uHTS, fluorescence assay plates | actives 0.36% (n = 360,000) | AID 602141, 2011 | activity change (cytotoxicity), % at 5 µM | KKLEB CF airway cells viability, ATPlite luminescence, overnight; stronger effect = lower value; cells stimulated with P. aeruginosa culture filtrate;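 active = corrected activity change at or below -50% at 5 µM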
CF NFkB inh – inhibitors of PAF-induced NF-kB signaling, primary screen, cell-based, GFP fluorescence, uHTS; KKLEB NF-kB-GFP reporter, GFP fluorescence overnight; inhibition, % at 5 µM; actives 0.86% (n = 360,000);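 active = at least 50% inhibition at 5 µM, scaled per plate between neutral and stimulator controls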;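 note: PAF is a Pseudomonas aeruginosa culture filtrate used as stimulus; plate controls were PAF-stimulated DMSO wells for no effect and unstimulated DMSO wells for full effect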
HIF-2a block – HIF-2a reporter inhibitors, primary screen, luminescence, 786-0 RCC cells. 786-0 RCC cells HIF-2a reporter, luciferase luminescence, overnight. inhibition, % at 18.8 µM. actives 0.72% (n = 360,000);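 active = inhibition of the luminescence signal of 40% or more relative to plate controls, in a single-dose primary screen at 18.75 µM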
TWEAK Fn14 block – inhibitors of TWEAK-Fn14 signaling, primary screen, luciferase reporter cells, uHTS | TWEAK-stimulated Fn14 reporter cells, luciferase luminescence, 8 h | inhibition, % at 10 µM | actives 2% (n = 360,000); in the data active = inhibition above about 50%
Peg3 promoter – Peg3 promoter-driven luciferase inhibitors, primary screen, cell-based, HeLa, luciferase luminescence | HeLa PEG-Prom luciferase reporter, overnight | inhibition, % at 20 µM | actives 1.7% (n = 360,000) | AID 588405, 2011;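 active = inhibition of at least 50% at 20 µM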
Mdm2 MdmX conf – retested Mdm2-MdmX interaction blockers, confirmation, cell-based, luminescence, single concentration, set 2. shares compounds with HIF-2a block. SaOS-2 split-luciferase Mdm2/MdmX complementation. inhibition, % at 8 µM. actives 99% (n = 740). AID 504601, 2011;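 active = mean inhibition of the luminescence signal across two replicates at or above 26 percent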
Target sequence (O15151 whole entry, looked up): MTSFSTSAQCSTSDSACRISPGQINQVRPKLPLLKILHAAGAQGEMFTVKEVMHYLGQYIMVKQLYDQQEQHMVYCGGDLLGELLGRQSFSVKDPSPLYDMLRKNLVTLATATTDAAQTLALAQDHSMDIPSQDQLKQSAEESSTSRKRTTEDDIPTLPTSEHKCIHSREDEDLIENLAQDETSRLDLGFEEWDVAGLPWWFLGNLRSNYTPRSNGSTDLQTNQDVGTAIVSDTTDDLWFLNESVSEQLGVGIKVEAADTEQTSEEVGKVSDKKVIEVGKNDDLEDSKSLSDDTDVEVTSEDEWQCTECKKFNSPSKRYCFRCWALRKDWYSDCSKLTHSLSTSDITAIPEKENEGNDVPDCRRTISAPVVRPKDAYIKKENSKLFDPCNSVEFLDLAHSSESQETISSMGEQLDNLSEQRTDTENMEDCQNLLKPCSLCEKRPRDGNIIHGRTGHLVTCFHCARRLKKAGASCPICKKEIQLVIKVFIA
Target sequence (Q00987 whole entry, looked up): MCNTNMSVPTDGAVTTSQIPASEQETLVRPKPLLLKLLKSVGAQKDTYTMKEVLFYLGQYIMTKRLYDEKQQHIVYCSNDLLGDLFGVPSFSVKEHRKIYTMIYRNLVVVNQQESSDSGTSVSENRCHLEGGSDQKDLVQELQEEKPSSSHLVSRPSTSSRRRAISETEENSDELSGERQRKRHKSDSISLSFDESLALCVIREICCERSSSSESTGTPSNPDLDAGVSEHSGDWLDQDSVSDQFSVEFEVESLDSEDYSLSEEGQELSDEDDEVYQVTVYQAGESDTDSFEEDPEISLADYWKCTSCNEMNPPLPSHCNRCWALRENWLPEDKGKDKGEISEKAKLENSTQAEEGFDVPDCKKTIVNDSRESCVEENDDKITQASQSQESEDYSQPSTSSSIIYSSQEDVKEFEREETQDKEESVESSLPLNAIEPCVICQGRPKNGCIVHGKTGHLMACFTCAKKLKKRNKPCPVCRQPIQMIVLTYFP
HIF-2a conf – HIF-2a reporter inhibitor retest, confirmation, luminescence, 786-0 RCC cells; shares compounds with HIF-2a block; HIF-2a luciferase reporter luminescence, overnight; inhibition, % at 18.8 µM; actives 56% (n = 1,800);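 active = mean inhibition across four replicates of at least 40 percent at the single tested concentration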
HIF-1a cs – HIF-1a luciferase reporter signal reduction – MiaPaCa-2 cells, single concentration, counter-screen for HIF-2a inhibitor project, confirmation | MiaPaCa-2 HIF-1a luciferase reporter, desferoxamine, overnight | inhibition, % at 18.8 µM | AID 651589, 2012 | shares compounds with HIF-2a block | actives 72% (n = 1,800);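 active = mean inhibition of the reporter signal across four replicates at the single tested dose of 50% or more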
Numbers without * were called inactive; . = not tested or not shown.

SMILES | TROY NFkB inh | KKLEB cytotox | CF NFkB inh | HIF-2a block | TWEAK Fn14 block | Peg3 promoter | HIF-2a conf | HIF-1a cs | others
Cc1ccc(S(=O)(=O)/N=C(\Sc2ccccc2)c2ccccc2)cc1 | 6.4 | 2.6 | 0.6 | 43.3* | 9.4 | 56.0* | 55.8* | 48.9
OC(COC(c1ccc(Cl)cc1)c1ccc(Cl)cc1)CN1CCN(c2ccccn2)CC1 (stereo unspecified) | 24.1 | -5.8 | 3.2 | 12.7 | 13.1 | 22.7 | . | .
CCOc1cc(C2NC(=O)N(C)C(C)=C2[N+](=O)[O-])ccc1OC(C)=O (stereo unspecified) | -6.6 | 10.4 | -2.5 | 15.5 | 6.6 | 2.4 | . | .
N#CC1c2ccccc2C=CN1C(=O)N(c1ccccc1)c1ccccc1 (stereo unspecified) | 38.5 | 6.1 | 45.2 | 77.4* | 94.3* | 47.4 | 6.3 | 107.9*
CCOc1ccc(-c2cc(CCCC(=O)Nc3cccc(OC)c3)no2)cc1 | 23.7 | -6.2 | 5.6 | 41.5* | 56.7* | -12.5 | 52.4* | 70.1*
Cc1ccc(-c2[nH]c3ccccc3c2SCCNC(=O)c2ccc(S(=O)(=O)N3CCOCC3)cc2)cc1 | -4.8 | -7.7 | 18.5 | 36.1* | 30.6 | 15.6 | -2.2 | 49.0
O=C(c1c[nH]c(C(=O)C(Cl)(Cl)Cl)c1)c1ccc(F)cc1F | -6.3 | 8.2 | 2.4 | -4.8 | 20.8 | 38.2 | . | .
COC(=O)c1c(NC(=O)COc2ccc(Cl)cc2)sc2c1CC(C)(C)NC2(C)C | 19.4 | -57.0* | 33.0 | 52.0* | -165.7 | 98.7* | 9.1 | 99.2*
O=C(COC(=O)c1cnccn1)c1ccc(OC(=O)c2ccccc2)cc1 | -54.1 | -10.1 | 3.3 | -2.1 | -30.3 | -34.0 | . | .
O=C(C#Cc1ccccc1)c1ccc([N+](=O)[O-])cc1 | 36.3 | -3.7 | 19.7 | 40.2* | 8.3 | 108.0* | -2.0 | 88.9* | Mdm2 MdmX conf=103.0*
CCOC(=O)c1sc(NC(=O)CCc2ccc(OC)cc2)nc1C | -17.2 | -25.1 | -1.9 | 3.1 | -22.7 | 6.1 | . | .
NNc1nc2sc3c(c2c(=O)n1Cc1ccccc1)CCC3 | -5.1 | 1.0 | 4.2 | -22.6 | -20.6 | 4.9 | . | .
COc1ccc(NC(=O)CSc2c3c(nc4ccccc24)CCCC3)c(OC)c1 | -6.9 | -6.5 | 30.9 | 47.0* | 29.0 | 5.2 | 9.5 | 91.4*
O=C(O)c1[nH]c2ccc(Cl)cc2c1CC(=O)N1CCN(C(=O)c2ccco2)CC1 | -0.8 | 9.0 | 4.9 | 16.6 | -7.3 | -2.8 | . | .
Cn1c(=O)c2c(nc(Oc3ccccc3N)n2C)n(C)c1=O | 1.7 | -1.2 | 6.9 | 12.1 | 1.1 | 14.2 | . | .
Cn1cc([N+](=O)[O-])c(C(=O)Nc2nc(-c3ccc(Cl)cc3)cs2)n1 | 6.9 | -95.2* | 88.9* | 93.9* | 11.8 | 106.5* | 86.2* | 105.0*
CCCCNc1ncnc2c1cnn2-c1ccc(Cl)cc1 | -36.2 | -5.3 | 27.5 | -288.3 | 37.9 | -339.2 | . | .
Oc1ccccc1CNc1ccc(Br)cn1 | -39.6 | -21.5 | -10.9 | -214.1 | 89.5* | -268.3 | . | . | Mdm2 MdmX conf=31.5*
CNC(=O)NC(=O)C(C)OC(=O)CCCSc1nc2ccccc2s1 (stereo unspecified) | 30.8 | -4.6 | -1.3 | 70.9* | 54.9* | 14.5 | 83.8* | 63.3*
O=[N+]([O-])c1cc(-c2ncccn2)c([N+](=O)[O-])s1 | 0.9 | 9.7 | 15.6 | 91.2* | 10.2 | 104.5* | 40.1* | 51.8*
O=C(NC(NNc1ccc([N+](=O)[O-])cc1)(C(F)(F)F)C(F)(F)F)c1ccccc1Cl | 9.8 | -8.7 | -21.9 | -6.1 | -2.4 | 4.2 | . | .
NC(=O)CN1CCN(CCN2C(=O)c3cccc4cccc(c34)C2=O)CC1 | -32.0 | -0.3 | -14.6 | -15.6 | 4.4 | -15.4 | . | .
CCCCN(CC)Cc1ccc(CNC(=S)Nc2ccc(C)cc2Cl)o1 | 42.1 | -8.3 | 2.6 | 83.5* | 73.9* | -10.4 | 60.0* | 60.5*
COC(=O)c1nn(-c2ccc3c(c2)OCO3)cc1O | -21.8 | 1.0 | -9.7 | -221.8 | 28.7 | -125.6 | . | .
CCNC(=O)NC(=O)COC(=O)CCCSc1nc2ccccc2s1 | 25.8 | -1.4 | 10.7 | 60.3* | 37.2 | -9.7 | 85.6* | 59.9*
SMILES | TROY NFkB inh | KKLEB cytotox | CF NFkB inh | HIF-2a block | TWEAK Fn14 block | Peg3 promoter | HIF-2a conf | HIF-1a cs | others
COC(c1ccccc1)c1nnc(CCC(=O)N2CCN(C3CCCC3)CC2)o1 (stereo unspecified) | 19.2 | 11.2 | -23.4 | 13.4 | 14.1 | 12.4 | . | .
COc1ccc(CNC(=O)CCc2c(C)nc3cc(-c4ccccc4OC)nn3c2C)cc1 | 2.8 | 0.0 | 17.4 | 49.4* | -1.1 | -1.0 | 58.4* | 30.7
C=CCSC(=C(C#N)C#N)c1cc2c([nH]1)CCCC2 | -7.5 | -13.9 | 18.0 | 65.8* | 29.1 | 93.8* | 8.7 | 106.2*
CCSCCc1nnc(NC(=O)Nc2cccc(C(F)(F)F)c2)s1 | 63.0* | -56.5* | 69.8* | 8.8 | 63.8* | 10.9 | . | . | Mdm2 MdmX conf=98.0*
CCOc1cc(/C=C2\CN(CC)C/C(=C\c3ccc(O)c(OCC)c3)C2=O)ccc1O | 34.8 | -40.1 | 87.0* | 92.8* | 100.2* | 109.6* | . | . | Mdm2 MdmX conf=102.5*
COCCNc1nc2c(c(=O)[nH]c(=O)n2C)n1CCCc1ccccc1 | 0.3 | 6.7 | -6.8 | 15.4 | 1.0 | 6.1 | . | .
O=c1[nH]nc(-c2ccc(F)cc2)cc1Cc1cccs1 | 1.1 | -10.7 | 1.3 | 15.1 | 20.2 | 9.4 | . | .
CC(=O)Nc1ccc(C2=NNC(=Nc3ccc(S(=O)(=O)N4CCOCC4)cc3)SC2)cc1 | 3.0 | 13.1 | -12.8 | 3.4 | 8.9 | -8.5 | . | .
